Only a selection was taken, and hits are over-represented in it overall.
GIRK2 activator: activators of NPY4-receptor-primed GIRK2 channels, summary, cell-based, HEK293, thallium flux. 34,000 tested, under 10 active. G protein-activated inward rectifier potassium channel 2 (Homo sapiens), P48051. HEK293 GIRK2/NPY4 cells, thallium flux fluorescence. activation (% efficacy), % for hits at 37.5 µM;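 active = primary screen hit, no activity in plain HEK293 cells, and in GIRK2-only cells above 5% efficacy rising with concentration; inactive = the rest, including fluorescent compounds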;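 note: efficacy is normalized control-subtracted fluorescence 15 s after thallium addition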
GluA2 TARP mod: modulators of GluA2-stargazin AMPA receptor complexes, primary screen, cell-based, membrane potential dye; HEK293 GluA2+stargazin, membrane potential dye (FDSS), glutamate EC50; hits were called plate by plate, in both directions; 3.5% of 40,000 active; calls only at 30 µM;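 active = any of four per-well response measures lying three or more SD from its plate-wide compound average, in either direction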
Target sequence (O88602 whole entry, looked up): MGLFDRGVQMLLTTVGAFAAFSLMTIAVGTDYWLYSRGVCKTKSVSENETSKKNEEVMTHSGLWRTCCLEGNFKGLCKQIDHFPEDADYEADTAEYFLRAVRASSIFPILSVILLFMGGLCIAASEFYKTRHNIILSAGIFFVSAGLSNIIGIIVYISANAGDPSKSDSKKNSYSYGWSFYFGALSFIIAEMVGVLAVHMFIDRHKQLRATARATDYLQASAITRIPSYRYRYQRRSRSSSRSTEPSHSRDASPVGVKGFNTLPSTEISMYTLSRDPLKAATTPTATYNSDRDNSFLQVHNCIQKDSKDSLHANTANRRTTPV
Target sequence (P19491 whole entry, looked up): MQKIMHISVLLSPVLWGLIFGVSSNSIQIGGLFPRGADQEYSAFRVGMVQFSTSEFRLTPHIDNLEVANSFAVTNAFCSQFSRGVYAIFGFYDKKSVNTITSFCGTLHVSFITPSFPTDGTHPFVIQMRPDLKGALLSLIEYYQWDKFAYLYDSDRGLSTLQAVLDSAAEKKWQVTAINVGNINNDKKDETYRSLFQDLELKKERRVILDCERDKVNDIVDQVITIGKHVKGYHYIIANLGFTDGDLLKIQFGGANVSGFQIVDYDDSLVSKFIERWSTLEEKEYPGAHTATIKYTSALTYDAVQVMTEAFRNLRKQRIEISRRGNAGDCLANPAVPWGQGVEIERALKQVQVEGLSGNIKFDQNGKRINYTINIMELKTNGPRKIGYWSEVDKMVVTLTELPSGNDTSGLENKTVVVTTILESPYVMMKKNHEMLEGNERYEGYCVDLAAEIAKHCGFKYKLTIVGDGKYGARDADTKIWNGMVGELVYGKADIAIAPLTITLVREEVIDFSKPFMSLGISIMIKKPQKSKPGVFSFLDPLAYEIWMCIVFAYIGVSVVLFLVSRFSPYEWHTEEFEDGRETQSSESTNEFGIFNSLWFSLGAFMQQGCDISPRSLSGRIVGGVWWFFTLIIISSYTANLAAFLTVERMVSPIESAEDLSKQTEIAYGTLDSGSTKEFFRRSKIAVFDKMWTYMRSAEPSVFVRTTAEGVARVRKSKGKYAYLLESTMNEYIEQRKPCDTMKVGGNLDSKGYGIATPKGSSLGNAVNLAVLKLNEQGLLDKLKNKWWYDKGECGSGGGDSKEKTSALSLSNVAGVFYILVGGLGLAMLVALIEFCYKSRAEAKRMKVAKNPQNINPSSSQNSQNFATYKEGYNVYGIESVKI
* hit, by the source's call.

How did CC(O)CNC(=O)C(=O)Nc1ccc([N+](=O)[O-])cc1 (centres undefined) do in these assays?
GluA2 TARP mod: active

What do the screens show for `O=C(Nc1cc(-c2ccccc2)nn1CCO)c1ccsc1`?
GIRK2 activator: inactive; GluA2 TARP mod: inactive

Results for O=C(Cc1cc(-c2ccc3c(c2)OCCO3)on1)N1CCN(c2ccccc2F)CC1 ?
GIRK2 activator: inactive; GluA2 TARP mod: inactive

What do the screens show for `CCOCC(=O)Nn1cnc2c(cnn2C(C)(C)C)c1=O`?
GluA2 TARP mod: active

What do the screens show for `O=C(Cc1cc(-c2ccc3c(c2)OCO3)on1)N1CCc2ccccc2C1`?
GIRK2 activator: inactive; GluA2 TARP mod: inactive

What do the screens show for `CCOc1ccc(-n2nnnc2SC(C)C(=O)Nc2ccccc2C#N)cc1` (centres undefined)?
GluA2 TARP mod: active

What do the screens show for `Cc1cc(N(C)C)nc(NCCNC(=O)Nc2cccc(C(F)(F)F)c2)n1`?
GIRK2 activator: inactive; GluA2 TARP mod: active

How did COC(=O)C1CCN(C(=O)c2cc3c(=O)n(C)c(=O)n(C)c3s2)CC1 do in these assays?
GIRK2 activator: inactive; GluA2 TARP mod: inactive

Results for Cc1nn(C2CCS(=O)(=O)C2)c2nc(-c3ccco3)cc(C(=O)NCc3c(F)cccc3F)c12 (centres undefined) ?
GIRK2 activator: inactive; GluA2 TARP mod: inactive

How did Cc1nc(NC(=O)Cn2c(-c3cnccn3)nc3ccccc32)sc1C(=O)N(C)C do in these assays?
GIRK2 activator: inactive; GluA2 TARP mod: inactive

Results for Cc1ccc(Nc2ccc(NS(=O)(=O)c3cccs3)cc2)nn1 ?
GIRK2 activator: inactive; GluA2 TARP mod: inactive

How did O=S(=O)(Cc1cccc(F)c1)NCC(O)c1ccc(C(F)(F)F)cc1 (centres undefined) do in these assays?
GIRK2 activator: inactive; GluA2 TARP mod: active

How did CC(=O)NCCc1nc2ccccc2n1Cc1c(C)c(C)cc(C)c1C do in these assays?
GIRK2 activator: inactive; GluA2 TARP mod: active

Results for CCn1c(=O)c2c(nc3n(-c4cc(OC)ccc4OC)c(-c4ccccc4)cn23)n(C)c1=O ?
GIRK2 activator: inactive; GluA2 TARP mod: inactive

Results for Nc1nc(SCC(=O)Nc2ccccc2)ncc1S(=O)(=O)c1ccc(Cl)s1 ?
GIRK2 activator: inactive; GluA2 TARP mod: active

How did Cc1ccc(Cl)cc1N1CCN(C(=O)c2cc3cc(Br)ccc3oc2=O)CC1 do in these assays?
GIRK2 activator: inactive; GluA2 TARP mod: inactive

How did CCNC(=O)CSc1nc(-c2ccccc2)c(NC(=O)CCc2ccc(OC)cc2)s1 do in these assays?
GIRK2 activator: inactive; GluA2 TARP mod: inactive

Results for Cc1nnc(NC(=O)c2ccc(S(=O)(=O)Nc3ccc(OC(F)(F)F)cc3)o2)s1 ?
GIRK2 activator: inactive; GluA2 TARP mod: inactive

How did O=C(CCCc1ccccc1)NCC#CCN1CCc2ccccc2C1 do in these assays?
GIRK2 activator: inactive; GluA2 TARP mod: active

Results for O=C(Cn1c(CO)cnc1SCc1c(F)cccc1Cl)NC1CCCC1 ?
GIRK2 activator: inactive; GluA2 TARP mod: active

Results for Cc1ccnc(C(=O)Nc2ccc(Nc3cc(N4CCOCC4)nc(C)n3)cc2)n1 ?
GIRK2 activator: inactive

Results for O=C(NCCCN1CCCC1=O)C(=O)NCc1ccc(Cl)cc1 ?
GluA2 TARP mod: inactive

How did O=C(CSCc1ccccc1)N1CCN(c2ncnc3c2nnn3-c2ccccc2)CC1 do in these assays?
GluA2 TARP mod: inactive

Results for CNC(=O)c1ccsc1NC(=O)CCCS(=O)(=O)c1ccc(C)cc1 ?
GIRK2 activator: inactive; GluA2 TARP mod: inactive

Results for COc1ccc(Cl)cc1NC(=O)N1CCC2(CC1)OCCN2S(=O)(=O)c1cccs1 ?
GIRK2 activator: inactive; GluA2 TARP mod: inactive

What do the screens show for `O=C(NCCc1c[nH]c2ccccc12)c1cc2n(n1)C(C(F)(F)F)CC(c1ccco1)N2` (centres undefined)?
GluA2 TARP mod: active

Results for Cn1nccc1C(=O)Nc1cccc2c1C(=O)NC2=O ?
GIRK2 activator: inactive

How did CCN1C(=O)N(c2cc(C)ccc2C)C2CS(=O)(=O)CC21 (centres undefined) do in these assays?
GIRK2 activator: inactive; GluA2 TARP mod: inactive

Results for NC(=O)c1ccccc1NC(=O)C1CCN(c2ccc(-c3ccc(Cl)cc3)nn2)CC1 ?
GIRK2 activator: inactive; GluA2 TARP mod: inactive

What do the screens show for `O=C(NCc1ccccc1)C(=O)c1cn(CC(=O)N2CCOCC2)c2ccccc12`?
GluA2 TARP mod: inactive

How did COc1cc(/C=C2\Oc3cc(O)ccc3C2=O)cc(OC)c1OC do in these assays?
GluA2 TARP mod: active

How did O=C(CCCS(=O)(=O)c1ccccc1)Nc1nc(-c2ccc(Cl)s2)cs1 do in these assays?
GIRK2 activator: inactive; GluA2 TARP mod: inactive

What do the screens show for `O=c1nc(SCc2ccc(Br)cc2)c2c(n1CC1CCCO1)CCCC2` (centres undefined)?
GIRK2 activator: inactive; GluA2 TARP mod: active

Results for CCOc1ccccc1OCC(=O)Nc1c(CC)cccc1CC ?
GIRK2 activator: inactive; GluA2 TARP mod: inactive

How did O=C(O)c1ccc(/C=C/C(=O)c2ccco2)cc1 do in these assays?
GluA2 TARP mod: active

Results for Cc1ccc(S(=O)(=O)CCCC(=O)N(CCN(C)C)c2nc3ccc([N+](=O)[O-])cc3s2)cc1 ?
GIRK2 activator: inactive; GluA2 TARP mod: active

What do the screens show for `O=C(CSc1nc(=O)n(Cc2ccco2)c2c1CCC2)NC1CCCCC1`?
GIRK2 activator: inactive; GluA2 TARP mod: inactive

How did Cn1c(=O)c2cc(C(=O)NCC3CCCO3)sc2n(C)c1=O (centres undefined) do in these assays?
GIRK2 activator: inactive; GluA2 TARP mod: inactive

What do the screens show for `O=C(c1ccco1)N(CCN1CCOCC1)c1nc2ccc(Cl)cc2s1`?
GluA2 TARP mod: active

How did O=C(N1CC(c2nc(-c3ccco3)no2)C1)C1(c2ccccc2)CCOCC1 do in these assays?
GIRK2 activator: inactive

What do the screens show for `CN(C)CCNC(=O)c1nn(-c2ccc(F)cc2)cc1OCc1ccccc1`?
GIRK2 activator: inactive; GluA2 TARP mod: inactive

What do the screens show for `Cc1cc(NC(=O)c2cccc(S(C)(=O)=O)c2)n(C)n1`?
GIRK2 activator: inactive

How did O=C(NCc1n[nH]c(=O)c2ccccc12)c1ccc(Br)o1 do in these assays?
GIRK2 activator: inactive; GluA2 TARP mod: inactive

How did CC(C)c1ccc(OCC(=O)NCCOc2ccccc2)cc1 do in these assays?
GIRK2 activator: inactive; GluA2 TARP mod: inactive

How did Cc1ccc(/C=C/S(=O)(=O)NCCOc2ccc3nnc(-c4ccccc4)n3n2)cc1 do in these assays?
GIRK2 activator: inactive

Results for COc1ccc(Cl)cc1-n1c(N)c(C(=O)NC2CCCCC2)sc1=S ?
GIRK2 activator: inactive; GluA2 TARP mod: inactive

Results for COC(=O)c1ccc2nc(NC(=O)C3CCCCC3)sc2c1 ?
GIRK2 activator: inactive; GluA2 TARP mod: inactive

How did CCOC(=O)c1ccc(S(=O)(=O)N2CCN(c3ccc4nnc(CC)n4n3)CC2)cc1 do in these assays?
GIRK2 activator: inactive; GluA2 TARP mod: inactive

What do the screens show for `CC(C)(C)c1ccc(S(=O)(=O)c2cc3cc(F)cc(F)c3oc2=O)cc1`?
GluA2 TARP mod: inactive

What do the screens show for `C=C(C)CN1CCN(c2cc(C)nc3c4c(C)cc(C)nc4nn23)CC1`?
GIRK2 activator: inactive; GluA2 TARP mod: active
